Source: PubChem (The Scripps Research Institute Molecular Screening Center)
rCAG binder = binders of r(CAG) RNA repeats, primary screen, biochemical, fluorescence; r(CAG) RNA repeat, TO-PRO-1 dye displacement fluorescence; inhibition, % at 3 µM; 1.3% of 370,000 active; AID 651821, 2012;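 active means inhibition above the plate cutoff, the mean of all test compounds on that plate plus 3 SD, cut at about 35% in these data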;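 further: 0% = DMSO alone and 100% = 100 µM mitoxantrone as full dye displacement; higher means more dye released from RNA so lower well fluorescence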
MsrA inhibitor = bovine MsrA enzyme inhibitors, primary screen, biochemical, absorbance, HTS | Methionine sulfoxide reductase A (Bos taurus) | purified bovine MsrA, absorbance read-out | inhibition, % at 15.5 µM | 0.75% of 360,000 active | AID 651718, 2012; in the data active means inhibition above about 4.5%;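 further: 0% = vehicle wells with enzyme and 100% = reference inhibitor wells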
sPLA2-III inh = human group III sPLA2 inhibitors, primary screen, biochemical, QFRET, BODIPY PC-A2 liposome substrate; QFRET BODIPY PC-A2 liposome hydrolysis, fluorescence; 0.56% of 370,000 active; inhibition, % at 12.2 µM; Group 3 secretory phospholipase A2 (Homo sapiens), Q9NZ20;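 active means inhibition above mean plus 3 SD of compounds lying within the high and low control bounds, cut at about 19% in these data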;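 further: 0% = median of test compound wells and 100% = no enzyme DMSO wells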
Target sequence (Q9NZ20 whole entry, looked up): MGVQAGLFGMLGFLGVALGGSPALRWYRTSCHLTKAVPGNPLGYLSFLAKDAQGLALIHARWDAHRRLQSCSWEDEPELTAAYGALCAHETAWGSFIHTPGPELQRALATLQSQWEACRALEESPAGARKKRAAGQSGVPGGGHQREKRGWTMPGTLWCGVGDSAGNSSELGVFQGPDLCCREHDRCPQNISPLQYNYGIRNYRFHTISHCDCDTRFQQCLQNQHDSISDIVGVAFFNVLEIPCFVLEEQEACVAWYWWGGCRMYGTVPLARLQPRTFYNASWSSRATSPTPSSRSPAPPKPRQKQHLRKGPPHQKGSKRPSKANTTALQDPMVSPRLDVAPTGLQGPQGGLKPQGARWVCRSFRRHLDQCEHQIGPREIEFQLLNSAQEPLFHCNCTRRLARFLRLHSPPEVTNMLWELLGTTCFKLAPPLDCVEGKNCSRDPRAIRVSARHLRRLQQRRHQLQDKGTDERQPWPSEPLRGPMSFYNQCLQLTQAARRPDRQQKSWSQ
MsrA act = bovine MsrA enzyme activators, primary screen, biochemical, absorbance, HTS | Methionine sulfoxide reductase A (Bos taurus) | 0.3% of 360,000 active | activation, % at 10.6 µM | AID 602163, 2012 | purified bovine MsrA, absorbance read-out; in the data active means activation above about 7.5%;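 further: 0% = vehicle and 100% = reference activator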
rCAG bind conf = small molecules binding CAG repeat RNA – biochemical, fluorescence, confirmation. shares compounds with rCAG binder. r(CAG) RNA repeat, TO-PRO-1 dye displacement fluorescence. inhibition, % at 3 µM. 70% of 4,300 active;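 active means inhibition above a per-plate cutoff, the mean inhibition of sample wells plus 3 SD, cut at about 35% in these data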;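 further: loss of TO-PRO-1 fluorescence as compound displaces dye from 1x1 AA loop RNA; 0% = DMSO only wells and 100% = 100 µM mitoxantrone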
dCAG dye counter = displacement of TO-PRO-1 from CAG DNA duplex, counter-screen for rCAG RNA repeat binder project, biochemical, fluorescence, TO-PRO-1 dye, d(CAG) DNA oligo; shares compounds with rCAG binder; d(CAG) DNA oligo TO-PRO-1 dye displacement; inhibition, % at 3 µM; 94% of 4,300 active;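 active means inhibition above its plate's cutoff, the mean test-well inhibition plus 3 SD, cut at about 4.8% in these data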;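 further: 0% = DNA dye mix with DMSO and 100% = 100 µM mitoxantrone; hits displace the dye from DNA and so lower well fluorescence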
dCAG dye DR = inhibitors of DNA CAG/GTC TO-PRO-1 complex, dose response, counter-screen for rCAG RNA repeat binder project, biochemical, fluorescence, TO-PRO-1 dye. shares compounds with rCAG binder. DNA CAG/GTC duplex TO-PRO-1 dye displacement fluorescence. IC50, µM. 20% of 250 active. AID 686960, 2013; in the data active means IC50 below about 10 µM
Numbers without * were called inactive; i = inactive; / = no result given. This is a sample that favours compounds with a hit; in the whole collection about 2.8% have one here.

SMILES	rCAG binder	MsrA inhibitor	sPLA2-III inh	MsrA act	rCAG bind conf	dCAG dye counter	others
O=C(NNC1CC(=O)N(c2ccc(Br)cc2)C1=O)c1cccs1 (stereo not drawn)	13	0	-18	-7	/	/
Cc1ccccc1S(=O)(=O)N1[C@@H](c2ccc(Cl)cc2)C(C(=O)O)=CC[C@H]1c1ccc(Cl)cc1	80*	-1	-45	-10	80*	40*
O=C1NC(=Nc2cccc(O)c2)S/C1=C\c1cccc([N+](=O)[O-])c1	47*	4	-22	-4	33	11*
Cc1ccc(C)c(N2C(=N)S/C(=C\c3ccc(-c4ccccc4C(=O)O)o3)C2=O)c1	45*	4	-24	3	39*	10*
CC[C@H](C(=O)Nc1ccccc1N1CCCC1)c1ccccc1	2	/	7	/	/	/
COc1ccc(C(=O)N/N=C/c2c[nH]c3ccccc23)cc1	2	4	9	-3	/	/
Cc1ccc(NC(=O)CSc2ncc(S(=O)(=O)c3ccccc3)c(=O)[nH]2)cc1C	49*	-1	-38	-4	43*	11*
O=C(COC(=O)C12CC3CC(CC(Cl)(C3)C1)C2)N1CCCCC1	-2	1	7	-6	/	/
Cc1ccc(F)cc1C(=O)N1CCCC(c2cc(C(=O)Nc3ccccc3)no2)C1 (stereo not drawn)	0	0	-10	1	/	/
CC12CCC(=O)N1C(C(=O)N1CCN(S(=O)(=O)c3ccccc3F)CC1)CS2 (stereo not drawn)	4	1	14	-2	/	/
COc1ccccc1C(=O)N/C(=C\c1cn(C)c2ccccc12)C(=O)N1CCOCC1	-2	3	6	-4	/	/
CC(C)(C)c1ccc(S(=O)(=O)NC(=O)C2(C)CCN2C(=O)Cc2ccccc2Cl)cc1 (stereo not drawn)	47*	-1	-5	-8	56*	21*
O=C(Nc1cccc(S(=O)(=O)NC2=NCCC2)c1)c1cc(-c2ccco2)nc2ccccc12	41*	2	-2	-3	43*	25*
O=C(Nc1ccc2ccccc2c1)c1ccc(NS(=O)(=O)c2ccc(Br)s2)cc1	71*	0	-109	-3	88*	57*
COc1ccc(CN2CCC2(C)C(=O)Nc2ccc(OC)c(OC)c2)cc1 (stereo not drawn)	-1	1	2	1	/	/
COc1ccc(-n2c(SCC(=O)N/N=C/c3ccccc3OCC(=O)O)nc3ccccc3c2=O)cc1	43*	2	-13	-7	47*	13*
C[C@@H]1CN([C@@H](C)CO)C(=O)CCCn2nncc2CO[C@@H]1CN(C)C(=O)c1ccccc1	0	-1	5	-2	/	/
O=[N+]([O-])c1cc([N+](=O)[O-])c(Oc2ccc(Cl)c3cccnc23)cc1NN1CCCCC1	1	0	-2	-3	/	/
N#Cc1c(Cn2cncn2)nc(=O)n(-c2ccccc2)c1N	-2	1	8	-9	/	/
NNc1nc2sc3c(c2c(=O)[nH]1)CCc1ccccc1-3	44*	1	10	-10	15	8.4*
CC(Oc1ccc(Br)cc1)C(=O)Nc1ccc(S(=O)(=O)Nc2nccs2)cc1 (stereo not drawn)	52*	1	-55	-3	34	9.4*
CCN(C(=O)CSc1ccc(S(=O)(=O)N2CCOCC2)cn1)c1ccccc1	1	0	4	-2	/	/
O=C1NN(c2ccccc2)C(=O)/C1=C/c1ccc(Sc2cccc3ccccc23)o1	48*	1	-3	-4	92*	68*
Cc1ccc(C)c(-c2cc(C(=O)NNC(=S)NCC(C)C)c3ccccc3n2)c1	45*	1	3	2	67*	24*	dCAG dye DR=>30
CCOC(=O)c1c(-c2ccc(C)c(C)c2)csc1NC(=O)C1CC=CCC1C(=O)O (stereo not drawn)	44*	3	-16	-6	58*	19*
SMILES	rCAG binder	MsrA inhibitor	sPLA2-III inh	MsrA act	rCAG bind conf	dCAG dye counter	others
Cc1ccc(OCCC(=O)OCC(=O)NC2CCS(=O)(=O)C2)cc1 (stereo not drawn)	-4	2	9	-2	/	/
CC12CCC(C/C1=N\N=C1\NC(=O)/C(=C\c3cccc(Br)c3)S1)C2(C)C (stereo not drawn)	50*	1	-3	7	60*	28*
Cc1ccc(CCNC(=O)C2CCN(S(=O)(=O)c3c(C)nn(C)c3C)CC2)cc1	-2	0	0	-5	/	/
CN1/C(=C\C(=O)c2ccco2)c2ccccc2CC1(C)C	-3	0	3	-1	/	/
COc1ccc(-n2c(O)c(/C=N/Nc3nc(C)cc(C)n3)c3ccccc3c2=O)cc1OC	4	1	-7	-9	/	/
O=C(N/N=C/c1cccc(Br)c1)c1ccc(Cn2cc(Br)cn2)o1	5	1	-4	3	/	/
CCCC/C(=N\NC(=O)c1ccc(Br)o1)c1ccccc1	-2	1	16	0	/	/
CCOC(=O)c1ccc(NC(=O)NCc2ccncc2)cc1	-3	-1	-1	-2	/	/
CCc1nnc(NS(=O)(=O)c2ccc(NC(=O)CCC(=O)OC)cc2)s1	0	-2	3	-1	/	/
Cc1ccc(C)c(-n2ccnc2SCC(=O)Nc2cccc(S(=O)(=O)NC3=NCCC3)c2)c1	5	0	-6	-1	/	/
CN(C)C(CNC(=O)CSC(=S)N1CCCC1)c1ccccc1 (stereo not drawn)	2	1	6	-3	/	/
COC(=O)c1c(NC(=O)C2CCCCC2C(=O)O)sc2c1CCCCC2 (stereo not drawn)	48*	2	3	-13	33	5.7*
CC(=Cc1ccccc1)C=C1SC(=S)N(CCCC(=O)Nc2ccc(C(=O)O)c(O)c2)C1=O	93*	0	-33	-5	92*	76*
CCc1nnc(NS(=O)(=O)c2ccc(NC(=O)/C=C/C(=O)O)cc2)s1	7	0	-3	-2	/	/
O=C(O)c1ccc(N/N=C/c2ccc(-c3ccccc3Cl)o2)cc1	65*	2	-45	-3	41*	11*
C=CCOc1c(Br)cc(/C=C2/NC(=S)N(C(C)=O)C2=O)cc1OC	20	-1	-5	-10	/	/
Cc1ccc(NS(=O)(=O)c2cc(NC(=O)c3cc(=O)[nH]c(=O)[nH]3)ccc2Cl)c(C)c1	54*	0	-30	-5	61*	20*
Cc1ccc(CSc2nnc(SCC(=O)N/N=C/c3ccc(C(=O)O)cc3)s2)cc1	43*	1	4	0	41*	11*
O=[N+]([O-])c1ccc(O)c(/C=N/Nc2nc3ccccc3[nH]2)c1	14	3	-6	0	/	/
O=C(O)CC(NC(=O)c1cccc(F)c1)c1ccc(OC2CCCC2)cc1 (stereo not drawn)	10	0	7	-2	/	/
CCOC(=O)c1c(NC(=O)CSc2nnc(C)c(=O)[nH]2)sc(C)c1-c1ccc(C)cc1	43*	-1	-4	-3	79*	44*
